Only some compounds are listed: those with a hit (about 10% of all), similar ones and a draw of the others.
Pf growth 48h – inhibits P. falciparum growth in the first generation, 48 h; P. falciparum luciferase growth in erythrocytes, 48 h; Potency, µM (series often up to 28.7 µM), without a hit: at the highest dose activity change, negative = inhibition, most hits filed as inhibitors; actives 5.9% (n = 310,000); AID 504832; further: on the % scale 0 is the no-effect control and ±100 the full control effect
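First compound was added to culture medium, then infected red cells at 0.1% parasitemia and 2% hematocrit (final). After incubation at 37 C under 5% CO2, luciferase detection reagent was dispensed and light output recorded.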
Pf growth 96h – P. falciparum growth inhibition at 96 hours; P. falciparum luciferase reporter growth, 96 h; Potency, µM (highest dose often 28.7 µM), without a hit: top-dose activity change, negative = inhibition, most hits filed as inhibitors; actives 6.9% (n = 320,000); further: on the % scale 0 is the no-effect control and ±100 the full control effect
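Cell-based qHTS: luciferase-tagged P. falciparum in erythrocytes (2% hematocrit, 0.05% parasitemia final) incubated with compounds for 96 hours, 37 C, 5% CO2; luciferase detection reagent then added and luminescence measured.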
NS1 function inh – blocks influenza NS1 protein function | actives 0.4% (n = 270,000) | AID 2326 | Potency, µM (doses to about 46.1 µM), without a hit: at the top dose activity, positive = more growth; calls by dose curve; further: actives are rising curves; nearly all actives have a fitted effect of over 50% in size
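OD600 was taken as the measure of yeast growth restored by compound in an NS1-expressing S. cerevisiae strain. Cells had been washed out of glucose medium and diluted 1:100 into galactose -URA medium, pH 6.0.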
SARS PLP yeast – blocks SARS-CoV papain-like protease in a yeast assay; S. cerevisiae expressing SARS-CoV PLpro, growth rescue; Potency, µM (titrated, usually from 32.9 µM), without a hit: top-dose activity, positive = growth rescue, usual class: activators; actives 0.19% (n = 330,000); AID 485353; calls by dose curve; further: 0% is about no effect; nearly all actives have a fitted effect of over 55% in size
The depositor's hits bear a star; u = inconclusive; x = no result shown. Unless noted, the call rests on the fitted dose curve; in most records, active means well fitted inhibition curve with a large enough effect; inconclusive means small, poorly fitted or top-dose-only effect, or another doubt; inactive means no such curve, though single readings can be large or run the other way. Potency means the concentration at half of the fitted maximal effect.

SMILES	Pf growth 48h	Pf growth 96h	NS1 function inh	SARS PLP yeast
O=c1c2c3c(sc2nc2n1CCC2)CCC3	20%	0.33µM*	u	4%
CC(=O)Nc1ccc(NS(=O)(=O)c2cccc3nonc23)cc1	25%	29%	-2%	4%
Cc1nc(SCC(=O)OCc2ccccc2)c2c(=O)n(C)c(=O)n(C)c2n1	7.4µM*	u	-44%	u
COC(=O)c1ccc(CNC(=O)c2ccc(OC)c(S(=O)(=O)NC3CCCC3)c2)cc1	u	-5%	x	4%
CCn1ccnc1CN1CCN(CC(C)C)C(CCO)C1 (stereo not drawn)	6%	0%	3%	1%
